This passage reports sensor-assay potency score (higher = more potent) results from the OligoGym collection.
Also: reference of the scale not given here.

The target in one assay is CHCHD8. The experiment in a line: pooled miR-30 sensor sort-seq; sequence = guide strand. The following applies: shRNA.
As to TCATCGTCTTTCTTCACCCGTT, the sensor-assay potency score (higher = more potent) is -0.24. TATGACAGCTGTTTGTGCCAGT came in with a sensor-assay potency score (higher = more potent) of 0.271.

The sequence TCTTCCTCTATAATCTTGCTGG yielded a sensor-assay potency score (higher = more potent) of -0.27.

As for TTGCCTCCTCTGCAGCTCCTCT, the sensor-assay potency score (higher = more potent) is -1.69. The same measure, in the same setting: with TCATGCAATCCTTGAACGCCTG the figure was -0.766; with TTGCCGCCAGTCCTGGTGCTGG, -1.88; with TTCTTCACCCGTTGGGTCCAGG, -0.933. Sequence TTGTTCTTGCCTCCTCTGCAGC came in with a sensor-assay potency score (higher = more potent) of -1.04. Sequence TTCCTCTATAATCTTGCTGGGT showed a sensor-assay potency score (higher = more potent) of -1.07.

TTCTTGCCTCCTCTGCAGCTCC registered a sensor-assay potency score (higher = more potent) of -1.23. In turn, TCGTCTTTCTTCACCCGTTGGG had a sensor-assay potency score (higher = more potent) of -0.227.

For the next assay, the target named is CHD2. Described as above. The settings on record: shRNA.
Turning to TAAACTGTGATAGAAGTTCATC, the sensor-assay potency score (higher = more potent) was -0.983.

Sequence TTATCTGTGTGGAAAGAGCGGT came in with a sensor-assay potency score (higher = more potent) of -0.167. The same measure, in the same setting: next, TCAACAAGTAATCCGCTCGGGT: -0.663; TTCAACAAGTAATCCGCTCGGG: 0.35; TTCCTTAATATTAAATCGCGAT: -0.656. Still for that read-out and setting: next, TTGCACTTGTTGACACTTCATT: -0.8.

Turning to TTTTGCACCAGGAATGAGCTAG, the sensor-assay potency score (higher = more potent) turned out to be 0.429. In the case of TATTACTCTTTCTACTATCTGA, the sensor-assay potency score (higher = more potent) is 0.18.

As to TTCTTCTAGCTCCTTCTGCCGC, the sensor-assay potency score (higher = more potent) was -0.813. The same measure, in the same setting: with TTTCATTGGACTTTTTTCCAAG the figure was -0.762. Consider TAAGCCTTGATGAACCTTCGGA, for which the sensor-assay potency score (higher = more potent) came to 0.0623.

On to TGCATTGCTGACACACAGCTGT, for which the sensor-assay potency score (higher = more potent) was -0.311. As to TTTCTTATGAGCCATCTTGTAT, the sensor-assay potency score (higher = more potent) was -1.08.

In turn, TTGTTTTCCAGGATCGTCCGGC gave a sensor-assay potency score (higher = more potent) of -0.196. Sequence TTGATTGTTGGACCTCTCCTTT yielded a sensor-assay potency score (higher = more potent) of -0.473. Take TTCTTCTTGAGACCTTTTCTTA: the sensor-assay potency score (higher = more potent) was -0.844. In the case of TAGCACCTTATGAAGACTCTGG, the sensor-assay potency score (higher = more potent) is -0.21.

Take TGACACTTCATTCTCTCTCGTT: the sensor-assay potency score (higher = more potent) is -0.0754. TTTATCTGTCTCCACCGGCAGA gave a sensor-assay potency score (higher = more potent) of -1.04. TTTAAAGCTACAAATCGTGGTC returned a sensor-assay potency score (higher = more potent) of 0.518. On the same count and under the same terms, with TTATAAGCCTTGATGAACCTTC the figure was 0.197; with ATAAATTTCTTCTAGCTCCTTC, 1.15; with TTCTTCACATCAGCTATCCGTT, -0.528.

Another assay addresses CHEK1. The description is as above. The following applies: shRNA.
TTCTTCACTAGAAGCACTGTTT: the sensor-assay potency score (higher = more potent) came to 0.0317. As to TATCCCATAAGGAAAGACCTGT, the sensor-assay potency score (higher = more potent) is -0.371. Consider TTGTTGATATAGTAACCTGATT, for which the sensor-assay potency score (higher = more potent) is -1.22. Take TGTCTCTTGAACTCCAATCCAT: the sensor-assay potency score (higher = more potent) is -0.483. Regarding TTCCACAGGACCAAACATCAAC, the sensor-assay potency score (higher = more potent) was -1.04. Sequence TAGCAGCACTATATTCACCAGG yielded a sensor-assay potency score (higher = more potent) of -0.884.
